{"source": "PubChem BioAssay (NCATS)", "key": {"[1]": {"assay": "Quantitative High-Throughput drug screen in 47 multiple myeloma cell lines against the NCATS MIPE library collection: MOLP8_DSMZ cell viability assay (AID 1918977); further: nearly all actives have a fitted effect of over 45% in size", "method_in_brief": "(§1)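 Viability after 48 h drug exposure was measured as ATP-dependent luminescence. Cells, 500 per well, sat at 37 °C under 5% CO2; DMSO wells set 100%, media-only wells 0%.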"}, "[2]": {"assay": "Quantitative High-Throughput drug screen in 47 multiple myeloma cell lines against the NCATS MIPE library collection: NCIH929_DSMZ cell viability assay (AID 1918978)", "method_in_brief": "as §1"}, "[3]": {"assay": "Quantitative High-Throughput drug screen in 47 multiple myeloma cell lines against the NCATS MIPE library collection: OCIMY1_PLB cell viability assay (AID 1918979)", "method_in_brief": "as §1"}, "[4]": {"assay": "Quantitative High-Throughput drug screen in 47 multiple myeloma cell lines against the NCATS MIPE library collection: MM1S_ATCC cell viability assay (AID 1918980)", "method_in_brief": "as §1"}, "[5]": {"assay": "Quantitative High-Throughput drug screen in 47 multiple myeloma cell lines against the NCATS MIPE library collection: LP1_DSMZ cell viability assay (AID 1918982)", "method_in_brief": "as §1"}, "[6]": {"assay": "Quantitative High-Throughput drug screen in 47 multiple myeloma cell lines against the NCATS MIPE library collection: KMS34_JCRB cell viability assay (AID 1918985)", "method_in_brief": "as §1"}, "[7]": {"assay": "Quantitative High-Throughput drug screen in 47 multiple myeloma cell lines against the NCATS MIPE library collection: OCIMY7_PLB cell viability assay (AID 1918987)", "method_in_brief": "as §1"}, "[8]": {"assay": "Quantitative High-Throughput drug screen in 47 multiple myeloma cell lines against the NCATS MIPE library collection: SKMM1_PLB cell viability assay (AID 1919863)", "details": "SKMM1 myeloma viability, CellTiter-Glo ATP, 48 h; viability: active compounds read low", "method_in_brief": "as §1"}, "[9]": {"assay": "Quantitative High-Throughput drug screen in 47 multiple myeloma cell lines against the NCATS MIPE library collection: XG6_PLB cell viability assay (AID 1919865)", "method_in_brief": "as §1"}, "[10]": {"assay": "Quantitative High-Throughput drug screen in 47 multiple myeloma cell lines against the NCATS MIPE library collection: VP6_DJ cell viability assay (AID 1919867)", "method_in_brief": "as §1"}, "[11]": {"assay": "Quantitative High-Throughput drug screen in 47 multiple myeloma cell lines against the NCATS MIPE library collection: PE2_PLB cell viability assay (AID 1919869)", "method_in_brief": "as §1"}, "[12]": {"assay": "Quantitative High-Throughput drug screen in 47 multiple myeloma cell lines against the NCATS MIPE library collection: MM1R_ATCC cell viability assay (AID 1918981)", "method_in_brief": "as §1"}, "[13]": {"assay": "Quantitative High-Throughput drug screen in 47 multiple myeloma cell lines against the NCATS MIPE library collection: KMS28PE_JCRB cell viability assay (AID 1918983)", "method_in_brief": "as §1"}, "[14]": {"assay": "Quantitative High-Throughput drug screen in 47 multiple myeloma cell lines against the NCATS MIPE library collection: L363_DSMZ cell viability assay (AID 1918984)", "method_in_brief": "as §1"}, "[15]": {"assay": "Quantitative High-Throughput drug screen in 47 multiple myeloma cell lines against the NCATS MIPE library collection: OCIMY5_PLB cell viability assay (AID 1918988)", "method_in_brief": "as §1"}, "[16]": {"assay": "Quantitative High-Throughput drug screen in 47 multiple myeloma cell lines against the NCATS MIPE library collection: OPM1_PLB cell viability assay (AID 1918989)", "method_in_brief": "as §1"}, "[17]": {"assay": "Quantitative High-Throughput drug screen in 47 multiple myeloma cell lines against the NCATS MIPE library collection: U266_ATCC cell viability assay (AID 1919864)", "method_in_brief": "as §1"}, "[18]": {"assay": "Quantitative High-Throughput drug screen in 47 multiple myeloma cell lines against the NCATS MIPE library collection: UTMC2_PLB cell viability assay (AID 1919868)", "details": "CellTiter-Glo ATP luminescence, 48 h; viability (% of DMSO control): at 45.8 µM", "method_in_brief": "as §1"}}, "note": "Results filed as inconclusive are left out. Entries that show only a call come without a potency. Unmarked numbers belong to inactive results. Calls of active or inactive are those of the source. The call rests on the fitted dose curve; in most records, active means well fitted curve in the direction sought with a large enough effect; inconclusive means small, poorly fitted or top-dose-only effect, or another doubt; inactive means no such curve, though single readings can be large; an effect the other way counts as inactive or inconclusive. Potency means the concentration at half of the fitted maximal effect. Wherever viability (% of DMSO control) is given: nearly all actives have a fitted effect of over 35% in size."}
{"smiles": "CC(=Cc1csc(C)n1)[C@@H]1C[C@H]2O[C@]2(C)CCC[C@H](C)[C@@H](O)[C@@H](C)C(=O)C(C)(C)[C@@H](O)CC(=O)O1", "values": [{"measurement": "Potency", "setting": "[1]", "result": "inactive"}, {"measurement": "Potency", "setting": "[2]", "result": "inactive"}, {"measurement": "Potency", "setting": "[3]", "result": "inactive"}, {"measurement": "Potency", "setting": "[4]", "result": "inactive"}, {"measurement": "Potency", "setting": "[5]", "result": "inactive"}, {"measurement": "Potency", "setting": "[6]", "result": "inactive"}, {"measurement": "Potency", "setting": "[7]", "result": "inactive"}, {"measurement": "viability", "setting": "[8]", "result": 69.9, "unit": "%"}, {"measurement": "Potency", "setting": "[9]", "result": "inactive"}, {"measurement": "Potency", "setting": "[10]", "result": "inactive"}, {"measurement": "Potency", "setting": "[11]", "result": "inactive"}]}
{"smiles": "C1=C2CCCN[C@H]2[C@@H]2C[C@H]1[C@@H]1CCCCN1C2", "values": [{"measurement": "Potency", "setting": "[1]", "result": "inactive"}, {"measurement": "Potency", "setting": "[2]", "result": "inactive"}, {"measurement": "Potency", "setting": "[3]", "result": "inactive"}, {"measurement": "Potency", "setting": "[4]", "result": "inactive"}, {"measurement": "Potency", "setting": "[12]", "result": "inactive"}, {"measurement": "Potency", "setting": "[5]", "result": "inactive"}, {"measurement": "Potency", "setting": "[13]", "result": "inactive"}, {"measurement": "Potency", "setting": "[14]", "result": "inactive"}, {"measurement": "Potency", "setting": "[6]", "result": "inactive"}, {"measurement": "Potency", "setting": "[7]", "result": "inactive"}, {"measurement": "Potency", "setting": "[15]", "result": "inactive"}, {"measurement": "Potency", "setting": "[16]", "result": "inactive"}, {"measurement": "viability", "setting": "[8]", "result": 99.4, "unit": "%"}, {"measurement": "Potency", "setting": "[17]", "result": "inactive"}, {"measurement": "Potency", "setting": "[9]", "result": "inactive"}, {"measurement": "Potency", "setting": "[11]", "result": "inactive"}]}
{"smiles": "COC1=C[C@@H]2[C@@H]3Cc4ccc(OC)c(O)c4[C@]2(CCN3C)CC1=O", "values": [{"measurement": "Potency", "setting": "[1]", "result": "inactive"}, {"measurement": "Potency", "setting": "[2]", "result": "1660 nM (active)"}, {"measurement": "Potency", "setting": "[4]", "result": "1660 nM (active)"}, {"measurement": "Potency", "setting": "[13]", "result": "inactive"}, {"measurement": "Potency", "setting": "[14]", "result": "2960 nM (active)"}, {"measurement": "Potency", "setting": "[7]", "result": "3320 nM (active)"}, {"measurement": "Potency", "setting": "[15]", "result": "1660 nM (active)"}, {"measurement": "Potency", "setting": "[16]", "result": "9350 nM (active)"}, {"measurement": "viability", "setting": "[8]", "result": 132, "unit": "%"}, {"measurement": "Potency", "setting": "[17]", "result": "2350 nM (active)"}, {"measurement": "Potency", "setting": "[9]", "result": "1180 nM (active)"}, {"measurement": "Potency", "setting": "[10]", "result": "2350 nM (active)"}, {"measurement": "Potency", "setting": "[11]", "result": "9350 nM (active)"}]}
{"smiles": "O=S(=O)(F)Cc1ccccc1", "values": [{"measurement": "Potency", "setting": "[1]", "result": "inactive"}, {"measurement": "Potency", "setting": "[2]", "result": "inactive"}, {"measurement": "Potency", "setting": "[3]", "result": "inactive"}, {"measurement": "Potency", "setting": "[4]", "result": "41.8 nM (active)"}, {"measurement": "Potency", "setting": "[12]", "result": "inactive"}, {"measurement": "Potency", "setting": "[5]", "result": "inactive"}, {"measurement": "Potency", "setting": "[13]", "result": "inactive"}, {"measurement": "Potency", "setting": "[6]", "result": "inactive"}, {"measurement": "Potency", "setting": "[15]", "result": "inactive"}, {"measurement": "Potency", "setting": "[16]", "result": "13200 nM (active)"}, {"measurement": "Potency", "setting": "[9]", "result": "743 nM (active)"}, {"measurement": "Potency", "setting": "[10]", "result": "inactive"}, {"measurement": "Potency", "setting": "[11]", "result": "105 nM (active)"}]}
{"smiles": "O=c1cccc2n1CC1CNC[C@H]2C1", "values": [{"measurement": "Potency", "setting": "[1]", "result": "inactive"}, {"measurement": "Potency", "setting": "[3]", "result": "inactive"}, {"measurement": "Potency", "setting": "[4]", "result": "10500 nM (active)"}, {"measurement": "Potency", "setting": "[12]", "result": "inactive"}, {"measurement": "Potency", "setting": "[5]", "result": "inactive"}, {"measurement": "Potency", "setting": "[13]", "result": "inactive"}, {"measurement": "Potency", "setting": "[6]", "result": "inactive"}, {"measurement": "Potency", "setting": "[16]", "result": "20900 nM (active)"}, {"measurement": "viability", "setting": "[8]", "result": 142, "unit": "%"}, {"measurement": "Potency", "setting": "[17]", "result": "20900 nM (active)"}, {"measurement": "Potency", "setting": "[10]", "result": "13200 nM (active)"}]}
{"smiles": "CO[C@H]1CCC(O[C@H]2C[C@H]([C@]3(C)CC[C@]4(C[C@H](O)[C@@H](C)[C@@H]([C@@H](C)C=C(C)C(=O)[C@H](C)C[C@H](C)C(=O)O)O4)O3)O[C@]3(O[C@@H]([C@H]4O[C@@](O)(CO)[C@H](C)C[C@H]4C)C[C@H]3C)[C@H]2C)O[C@H]1C", "note": "(some centres not stated)", "values": [{"measurement": "Potency", "setting": "[1]", "result": "296 nM (active)"}, {"measurement": "Potency", "setting": "[2]", "result": "833 nM (active)"}, {"measurement": "Potency", "setting": "[3]", "result": "5260 nM (active)"}, {"measurement": "Potency", "setting": "[4]", "result": "296 nM (active)"}, {"measurement": "Potency", "setting": "[12]", "result": "1050 nM (active)"}, {"measurement": "Potency", "setting": "[5]", "result": "833 nM (active)"}, {"measurement": "Potency", "setting": "[13]", "result": "3720 nM (active)"}, {"measurement": "Potency", "setting": "[14]", "result": "148 nM (active)"}, {"measurement": "Potency", "setting": "[6]", "result": "1180 nM (active)"}, {"measurement": "Potency", "setting": "[7]", "result": "935 nM (active)"}, {"measurement": "Potency", "setting": "[15]", "result": "132 nM (active)"}, {"measurement": "Potency", "setting": "[16]", "result": "418 nM (active)"}, {"measurement": "Potency", "setting": "[8]", "result": "1180 nM (active)"}, {"measurement": "Potency", "setting": "[17]", "result": "296 nM (active)"}, {"measurement": "Potency", "setting": "[9]", "result": "418 nM (active)"}, {"measurement": "Potency", "setting": "[10]", "result": "1050 nM (active)"}, {"measurement": "Potency", "setting": "[18]", "result": "469 nM (active)"}, {"measurement": "Potency", "setting": "[11]", "result": "1180 nM (active)"}]}
